Screening results deposited in PubChem by National Center for Advancing Translational Sciences (NCATS).
Hits are enriched below; roughly 9.9% of the tested compounds scored in any of these assays.
Tau fibril FP: qHTS for Inhibitors of Tau Fibril Formation, Fluorescence Polarization; K18 P301L tau heparin fibrillization, Alexa594 FP, 6 h; AID 1468, 2008; 280,000 tested, 0.39% active; Potency, µM (highest dose often 57.7 µM), inactives show at the highest dose activity, negative = inhibition, actives largely listed as inhibitors; also: nearly all actives have a fitted effect of over 55% in size
Target sequence (P10636 561-689 P618L limits assumed): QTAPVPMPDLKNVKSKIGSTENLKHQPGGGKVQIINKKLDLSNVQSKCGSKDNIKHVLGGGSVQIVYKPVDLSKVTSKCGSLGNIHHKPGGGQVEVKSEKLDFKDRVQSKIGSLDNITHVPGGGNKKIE
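FP of Alexa 594-tau after heparin (20 uM) induction. Substrate: human K18 P301L, 15 uM unlabeled, 0.24 uM labeled. Buffer 100 mM sodium acetate pH 7. 6 hr, 37 C.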
Tau ThT inhib: qHTS for Inhibitors of Tau Fibril Formation, Thioflavin T Binding | Microtubule-associated protein tau (Homo sapiens), P10636 | recombinant tau K18 P301L, heparin-induced fibrillization, ThT fluorescence | Potency, µM (series often up to 57.4 µM), without a hit: top-dose activity, negative = inhibition, usual class: inhibitors | 270,000 tested, 2.1% active; also: nearly all actives have a fitted effect of over 55% in size
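Aggregation was driven by heparin (20 uM final) acting on recombinant tau […] bearing P301L in 100 mM sodium acetate pH 7; fibrils were detected with Thioflavin T.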
Tau fluor cs: Counterscreen qHTS for Inhibitors of Tau Fibril Formation, Fluorescence Polarization; Potency, µM (titrated, usually from 57.7 µM), without a hit: top-dose activity change, negative = decrease; tau K18 P301L (four-repeat tau fragment) Alexa594 fluorescence, heparin fibrillization; 280,000 tested, 0.93% active; also: nearly all actives have a fitted effect of over 55% in size
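Human K18 P301L tau (15 uM unlabeled plus 0.24 uM Alexa 594-labeled, final) in 100 mM sodium acetate pH 7 was mixed with compound and 20 uM heparin and incubated 6 hr at 37 C.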
HPGD block: qHTS Assay for Inhibitors of HPGD (15-Hydroxyprostaglandin Dehydrogenase). 150,000 tested, 4.3% active. 15-hydroxyprostaglandin dehydrogenase [NAD(+)] (Homo sapiens), P15428. Potency, µM, for inactives: top-dose activity change, negative = inhibition, actives largely listed as inhibitors. purified HPGD, NADH fluorescence kinetic, PGE2 substrate. AID 894, 2007; active = well fitted inhibition curve with a large enough effect, not every such curve was filed as active; inconclusive = small, poorly fitted or top-dose-only effect, or another doubt; inactive = no such curve, though single readings can be large or run the other way
Target sequence (P15428 whole entry, looked up): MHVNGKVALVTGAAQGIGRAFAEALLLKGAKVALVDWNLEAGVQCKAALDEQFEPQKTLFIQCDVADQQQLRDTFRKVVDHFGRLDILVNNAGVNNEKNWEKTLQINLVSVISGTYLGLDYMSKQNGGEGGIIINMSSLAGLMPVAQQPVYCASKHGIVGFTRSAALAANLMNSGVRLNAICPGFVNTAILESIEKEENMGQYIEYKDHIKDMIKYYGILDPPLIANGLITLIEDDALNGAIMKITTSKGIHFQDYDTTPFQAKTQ
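20 nM HPGD preincubated 15 min at room temperature with compound in 50 mM Tris-HCl pH 8, 0.01% Tween 20. Started with 1 mM NAD+ and 30 uM prostaglandin E2; NADH fluorescence (360/450 nm) read 5 times over 30-s intervals, last minus first.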
ALDH1A1 inh: qHTS Assay for Inhibitors of Aldehyde Dehydrogenase 1 (ALDH1A1); Purified ALDH1A1, NADH fluorescence, propionaldehyde substrate; Aldehyde dehydrogenase 1A1 (Homo sapiens), P00352; 220,000 tested, 7.3% active; Potency, µM (highest dose often 75.3 µM), for inactives: top-dose activity, negative = inhibition, usual class: inhibitors; AID 1030, 2008; active = well fitted inhibition curve with a large enough effect, not every such curve was filed as active; inconclusive = small, poorly fitted or top-dose-only effect, or another doubt; inactive = no such curve, though single readings can be large or run the other way;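 also: plate controls were no enzyme wells and a reference inhibitor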
JMJD2E inh: qHTS Assay for Inhibitors of Human Jumonji Domain Containing 2E (JMJD2E) | Potency, µM (highest dose often 57.1 µM), without a hit: top-dose activity change, negative = inhibition, usual class: inhibitors | JMJD2E catalytic domain, FDH-coupled NADH fluorescence (FDH is formaldehyde dehydrogenase) | 230,000 tested, 1.6% active | Lysine-specific demethylase 4E (Homo sapiens), B2RXH2 | AID 2147, 2009; active = well fitted inhibition curve with a large enough effect, not every such curve was filed as active; inconclusive = small, poorly fitted or top-dose-only effect, or another doubt; inactive = no such curve, though single readings can be large or run the other way;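 also: 0% = wells with enzyme and -100% = buffer wells without enzyme; nearly all actives have a fitted effect of over 50% in size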
Numbers without * were called inactive; ? = inconclusive; nt = no result shown; [ ] = another dose, or the depositor's remark. Unless noted, calls follow the shape of the dose curve; as a rule, active = well fitted curve in the direction sought with a large enough effect; inconclusive = small, poorly fitted or top-dose-only effect, or another doubt; inactive = no such curve, though single readings can be large; an effect the other way counts as inactive or inconclusive. Unless noted, % is scaled to controls: 0 for no effect and ±100 for the full control effect; potency is read from the fitted curve at half-maximal effect.

SMILES	Tau fibril FP	Tau ThT inhib	Tau fluor cs	HPGD block	ALDH1A1 inh	JMJD2E inh
Cc1cc(C)c(CSc2ncc(-c3ccc([N+](=O)[O-])cc3)[nH]2)c(C)c1	-10%	5µM*	6.3µM*[quencher]	-17%	?	-2%
CCN(CC(=O)NC1CCS(=O)(=O)C1)C(=O)/C=C/c1cccs1 (stereo unspecified)	7%	-2%	0%	nt	3%	-2%
C=CCn1c(=S)[nH]c2scc(-c3cccs3)c2c1=O	4%	?	-18%	nt	13µM*	-8%
COc1ccc(CCNC(=O)CCCOc2ccc(C)cc2)cc1OC	7%	?	-1%	-22%	28µM*	0%
Cn1c(=O)oc2cc(S(=O)(=O)N3CCCC(C(=O)N4CC=C(c5ccccc5)CC4)C3)ccc21 (stereo unspecified)	-2%	-14%	-6%	14µM*	?	-3%
O=[N+]([O-])c1ccc(/C=N/Nc2nc(N3CCCCC3)nc(N3CCCCC3)n2)cc1	11%	?	?	nt	?	1%
COc1ccc(C(=O)NCCCn2ccnc2)cc1	?	1%	4%	-8%	7.9µM*	2%
O=C(Cn1c2[n+](c3ccc(C(F)(F)F)cc31)CCCCC2)Nc1ccc(Br)cc1	0%	-3%	-5%	nt	2%	-29%
O=C(Cc1cccs1)Nc1ccc(S(=O)(=O)N2CCCC2)cc1	1%	8%	5%	nt	13µM*	1%
CCCOC(=O)c1ccc(NC(=O)Oc2ccccc2)cc1	-3%	?	-13%	?	25µM*	7%
c1ccc2cc(-c3cc(-c4cc(-c5ccc6ccccc6c5)on4)no3)ccc2c1	nt	nt	nt	-7%	-2%[13.5 µM]	nt
CCCOc1ccccc1Cn1c(=O)sc2ccccc21	-8%	-12%	-16%	nt	nt	nt
COc1cccc(/C=N/NC(=O)c2cc3c(OC)c(OC)ccc3[nH]2)c1OC	?	7.9µM*	?	?	?	-1%
CCNC(=O)CCCOc1ccc(Cl)cc1Cl	0%	-8%	1%	14µM*	1%	1%
Cc1cc(C)c(C(=O)CSc2nnc(N)s2)cc1C	3%	-8%	-12%	nt	-10%	6%
CCc1nc(SCC(=O)Nc2sc(C)c(C)c2C(=O)OC)c2ccccc2n1	0%	-13%	-4%	-4%	?	5%
Cc1ccc(C(=O)N/N=C\c2ccc(-c3ccc([N+](=O)[O-])cc3)o2)cn1	6%	3.2µM*	-29%	nt	4%	-15%
C=CCc1cccc2ccc(=O)oc12	3%	-2%	-5%	-8%	2%	-5%
C=CCn1cc(/C=N/Nc2nc3ccccc3[nH]2)c2ccccc21	1%	7.9µM*	11µM*[quencher]	?	-16%	?
c1ccc(OCCSc2nnnn2-c2ccccc2)cc1	7%	-8%	-10%	-17%	22µM*	1%
Cc1cccc(-n2nnnc2SC(C)C(=O)NCCC2=CCCCC2)c1 (stereo unspecified)	-7%	-5%	-2%	-24%	5µM*	?
COc1ccc2nc(NC(=O)c3nc(S(=O)(=O)Cc4ccccc4F)ncc3Cl)sc2c1	2%	7.1µM*	?	nt	nt	nt
O=C(NCC1CCCO1)c1csc2c1CCCCC2 (stereo unspecified)	1%	-5%	4%	25µM*	-12%	6%
Cc1ccc2c(c1)c(N=NC(N)=S)c(O)n2Cc1ccccc1	-3%	-7%	-3%	-6%	0.63µM*	9%
CCc1ccc(S(=O)(=O)NC(=S)NC2CCCCC2)cc1	-3%	-4%	5%	nt	25µM*	-5%
SMILES	Tau fibril FP	Tau ThT inhib	Tau fluor cs	HPGD block	ALDH1A1 inh	JMJD2E inh
Cc1ccc(NC(=O)Cn2c(=O)n(Cc3ccco3)c(=O)c3oc4ccccc4c32)cc1C	-18%	?	4%	nt	nt	nt
Fc1ccc(-n2ncc3c(Nc4ccc5c(c4)OCCO5)ncnc32)cc1	9%	?	11µM*[quencher]	nt	nt	nt
C#CCN1C(=O)C(O)(CC(=O)c2ccc(OC)c(OC)c2)c2cc(Br)ccc21 (stereo unspecified)	10%	-6%	-5%	nt	nt	nt
O=C(O)c1cccc(Cn2c(Cl)c(/C=N/NC(=O)c3ccccc3Cl)sc2=O)c1	3%	?	-14%	28µM*	?	?
CCOC(=O)CNC(=O)c1cc2c(=O)oc3ccccc3c2s1	-2%	-2%	-7%	nt	nt	nt
Cc1ccccc1OCCCN1C(=O)C(=O)c2cccc(C)c21	-15%	22µM*	-21%	?	0.11µM*	-7%
COc1ccc(C(c2c(C)[nH]n(-c3ccccc3)c2=O)c2c(C)[nH]n(-c3ccccc3)c2=O)cc1OC	-2%	?	-14%	?	8.9µM*	?
CCN(CC)CCNC(=O)C(=O)Nc1c2c(nn1-c1ccc(F)cc1)CSC2	-11%	3%	1%	nt	nt	nt
CCOC(=O)c1cnc(SCc2cccc3ccccc23)nc1N	-17%	?	?	28µM*	?	-5%
CCN(C(=O)CSc1cc(C)c2cccc(C)c2n1)C1CCS(=O)(=O)C1 (stereo unspecified)	5%	-1%	2%	nt	2%	7%
O=C1OC(/C=C/c2ccc(Cl)cc2Cl)=NC/1=C\c1cccs1	3%	?	-1%	-7%	3.2µM*	9%
CCc1ccc(N/C(SCc2ccccc2C)=C(/C#N)C(=O)NCc2ccco2)cc1	0%	-2%	-13%	-16%	-5%	0%
CCCN(CCC)C(=O)CSc1nc2ccccc2c(=O)n1CC1COc2ccccc2O1 (stereo unspecified)	5%	?	-7%	-13%	11µM*	-3%
O=c1oc(-c2ccccc2)nc2sc3c(c12)CCCC3	-11%	?	-23%	?	?	3%
Nc1c(C(=O)Nc2nc3ccccc3s2)sc2nc(-c3cccs3)ccc12	4%	?	13µM*[quencher]	-29%	?	?
CC1(C)OC(c2ccccc2)=C/C(=C/C=Nc2ccccc2)O1	13%	?	-17%	-13%	4.5µM*	1%
O=C(c1ccco1)N1CCN(C(=O)C(Cc2ccccc2)NS(=O)(=O)c2cccs2)CC1 (stereo unspecified)	-8%	-20%	-17%	-8%	14µM*	-9%
